Results filed as inconclusive are left out. Unmarked numbers belong to inactive results. Calls of active or inactive are those of the source. Calls come from the whole dose curve; as a rule, active = well fitted inhibition curve with a large enough effect; inconclusive = small, poorly fitted or top-dose-only effect; inactive = flat fitted curve, though single readings scatter.
Test: Secondary Assay for General miRNAs Modulators and/or Inhibitors/Activators of miR-21: miR-30 Firefly Luciferase Assay for second round cherrypicks
Conditions: HeLa miR-30 FLuc reporter, luminescence, 48 h; series mostly up to 38.3 µM; activity change, negative = inhibition: at the top concentration
From the text: MLPCN Grant: 1 R21 NS059478-01 Assay Provider: Qihong Huang, The Wistar Institute NCGC Assay Overview: MicroRNAs (miRNAs) are endogenously encoded small (~20-25 nucleotides), nonprotein-coding RNAs that are involved in post-transcriptional repression of target messenger RNAs (mRNAs) (Le and Hannon, 2004). Estimated to be involved in the regulation of 30% of all protein-coding mRNAs (Filipowicz et al., 2008), miRNAs play a significant role in many biological processes including cellular differentiation and tissue development (Ghildiyal and Zamore, 2009). […] Compounds active in the miR-21 FLuc assay were clustered using Leadscope and active chemical series were prioritized based on chemical properties, potential for medicinal chemistry optimization, and SAR. Within each chemical series, representative compounds were re-acquired to test for activity in a secondary assay based on the quality of their CRC, efficacy, and potency. The secondary assay to determine if compounds active in the miR-21 FLuc assay were potentially specific for miR-21 and were not general modulators of the miRNA pathway was another cell-based FLuc reporter gene assay, this time targeting miR-30. Compounds found active in both the miR-21 FLuc and miR-30 FLuc assays are not considered miR-21 specific compounds, and may be general miRNA modulators.
NCGC Assay Protocol Summary: Reagents: HeLa cells stably expressing firefly luciferase (FLuc) under the control of a CMV promoter (upstream) and a miR-30 binding sequence directly downstream of the gene. These cells also stably express miR-30. Control compounds used were compound C3 (provided by collaborator), N6-phenyladenosine (MP Biomedicals, 0215379625), and DMSO. Assay Summary: 6uL of HeLa miR-30-FLuc cells in assay buffer (DMEM, Invitrogen #21063-029; 10% FBS, HyClone #SH30071.03) were dispensed at 1000cells/well (1.7 x 10^5 cells/mL) into Greiner solid-white TC-treated 1536-well plates using a Multidrop Combi (Thermo Fisher Scientific). Plates were incubated for one hour at 37 degree Celsius, 95% humidity, 5% CO2. These assay plates were then treated with 23nL of compound or DMSO using a Kalypsys pin tool, which allows for delivery of a 24-point titration of each compound to the assay plate, with a final compound concentration ranging from approximately 40uM to 5pM. Assay plates were then incubated for 48 hours. After incubation, plates were allowed to come to RT for one hour prior to delivery of 3uL of 3X luciferase detection reagent. After a 15 minute incubation to allow for cell lysis, luciferase activity was measured using a ViewLux CCD imager (PerkinElmer), with an average exposure time of 2-12 seconds. Keywords: NIH Roadmap, MLPCN, MLSMR, qHTS, miR-21, miR-30, microRNA, firefly luciferase, FLuc.

SMILES | Potency | activity change, negative = inhibition [%]
Cc1cccc(NC(=O)Nc2ccc(Br)cc2)n1 | 4.49 µM (active) | 
COc1ccccc1N1CCN(C(=O)c2nc(-c3ccc(C)cc3)n3c2CCCCC3)CC1 |  | 8.55
CCOC(=O)c1cccc(NC(=O)c2cc(CN3CCCC3)on2)c1 | 4.49 µM (active) | 
C/C(=N/NC(=O)c1ccccc1)c1ccc(NC(=O)C(F)(F)F)cc1 |  | -12.5
CCC(=O)Nc1sc(C(=O)Nc2ccccc2)c(C)c1C(=O)OC | 11.3 µM (active) | 
Cc1ccccc1OCc1nc2c3cnn(-c4ccccc4F)c3ncn2n1 | 20 µM (active) | 
CC(c1ccccn1)N(C)C(=O)c1ccc2nc(Cc3cccc(Cl)c3)oc2c1 (stereo not given) | 6.34 µM (active) | 
Cc1cc(C)c2c(N)c(C(=O)Nc3ccccc3C(F)(F)F)sc2n1 | 11.3 µM (active) | 
CC(=O)c1ccc(Oc2ncnc3c2oc2ccccc23)cc1 | 3.18 µM (active) | 
COc1ccc(Nc2nc(C)c3ccccc3n2)cc1 | 11.3 µM (active) | 
CC(=O)N1CCc2cc(CNC(=O)Cc3ccc(F)cc3)ccc21 | 10 µM (active) | 
Cc1ccc(-c2cc(C(=O)NCC3CCCO3)no2)cc1 (stereo not given) | 3.56 µM (active) | 
CCC(C)NC(=O)CCCn1c(=O)c2cccn2c2ccccc21 (stereo not given) |  | -2.15
CC(C)c1cc(C(=O)Nc2cccnc2)no1 | 3.56 µM (active) | 
COCCNC(=O)c1ccc2c(c1)ncn2-c1ccc(F)c(F)c1 | 22.5 µM (active) | 
CN(c1ccccc1)S(=O)(=O)c1nnc(NC(=O)c2ccco2)s1 |  | 0.66
Cc1ccc(NC(=O)c2ccc(-c3ccccc3)s2)cc1 | 5.04 µM (active) | 
O=C(Nc1sc2c(c1C(=O)NCc1ccco1)CCCC2)c1cc(=O)c2ccccc2o1 | 7.11 µM (active) | 
CC(C)(C)C1CCc2nc(NC(=O)Cc3ccc(Cl)cc3)sc2C1 (stereo not given) |  | -15
Cc1ccc(C(=O)Nc2ccc3c(c2)ncn3C)cc1 | 2.83 µM (active) | 

SMILES | Potency | activity change, negative = inhibition [%]
CCCOc1ccc(OC(=O)c2ccc(-c3ccc(CCC)cn3)cc2)cc1 | 1.59 µM (active) | 
O=C(NC1CCCCCC1)C1CCN(C(=O)N2CCOc3ccc(Cl)cc32)CC1 |  | -4.96
CN(C)c1ccc(CNC(=O)C2COc3ccccc3C2)cc1 (stereo not given) |  | -18.4
Cc1ccccc1C(=O)Nc1nnc(-c2ccco2)o1 | 12.6 µM (active) | 
CCCCc1nn2c(=O)cc(COC(=O)c3cccc(NC(=O)c4cccc(C)c4)c3)nc2s1 | 4 µM (active) | 
CCOC(=O)C1CCN(C(=O)c2ccc(-n3ccc4ccccc43)s2)CC1 | 11.3 µM (active) | 
Cc1cc(N2CCN(C)CC2)nc2ccc(NC(=O)c3ccccc3F)cc12 | 10 µM (active) | 
CC(=O)O[C@H]1C[C@@]2(C)[C@@H](C[C@@H](O)[C@H]3[C@@]4(C)CC[C@@H](O)[C@@H](C)C4CC[C@@]32C)/C1=C(\CCC=C(C)C)C(=O)O (stereo not given in full) |  | -1.25
Cc1ccc2nc(-c3ccc(NC(=O)c4ccc(S(C)(=O)=O)cc4)cc3)sc2c1 |  | -8.74
CCc1ccc(C(=O)NCc2cccs2)s1 | 20 µM (active) | 
CCC(CC)C(=O)Nc1nnc(S(=O)(=O)N2CCCCCC2)s1 |  | 10.7
CC(C)(C)CC(=O)Nc1nnc(-c2cccs2)s1 | 5.04 µM (active) | 
CCCCN1CCc2c([nH]c3ccccc23)C1=O | 11.3 µM (active) | 
COc1ccc(CNc2nc(-c3ccco3)nn2C(=O)c2ccccc2Cl)cc1 | 22.5 µM (active) | 
CCc1cc(C(=O)Nc2ccccc2)cs1 | 2.83 µM (active) | 
CCOCCCNC(=O)c1cc2c(=O)n3ccccc3nc2s1 | 11.3 µM (active) | 
Cc1ccc2c(Cl)c(C(=O)Nc3ccc4c(c3)OCO4)sc2c1 | 1.59 µM (active) | 
CCC(C)C(=O)N1CCCC(c2nc(-c3cccs3)no2)C1 (stereo not given) | 6.34 µM (active) | 
Cc1ccccc1NC(=O)c1cc2c([nH]c1=O)CC(C)(C)CC2=O | 0.634 µM (active) | 
Cc1ccc(-n2ncc3c(Nc4ccc5c(c4)OCCO5)ncnc32)cc1Cl | 10 µM (active) | 

From PubChem BioAssay AID493179 (National Center for Advancing Translational Sciences (NCATS), 2011)
